Screening results: PubChem BioAssay, National Center for Advancing Translational Sciences (NCATS)
Sm TGR block = qHTS Assay for the Inhibitors of Schistosoma Mansoni Peroxiredoxins. Schistosoma mansoni thioredoxin glutathione reductase (TGR), Q962Y6. 360,000 compounds, 3% hits. Potency, µM (top dose mostly 114 µM), usual class: inhibitors. purified TGR, DTNB reduction, TNB absorbance 405 nm; note: nearly all actives have a fitted effect of over 60% in size
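First, TGR (20 nM dispensed) and NADPH were mixed with compound. Second, a 15 min room-temperature incubation followed. Third, further NADPH and then DTNB were added to start the reaction. Finally, TNB absorbance was monitored kinetically.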
Pf growth 48h = Primary qHTS for delayed death inhibitors of the malarial parasite plastid, 48 hour incubation; AID 504832, 2011; 310,000 compounds, 5.9% hits; Potency, µM (top dose mostly 28.7 µM), hits mostly inhibitors; P. falciparum luciferase growth in erythrocytes, 48 h
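Cell-based growth assay: transgenic P. falciparum expressing firefly luciferase, cultured in red cells within RPMI 1640 containing 0.5% w/v Albumax, 24 mM bicarbonate and gentamycin. A drop in luciferase activity indicates inhibition.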
SARS PLP yeast = qHTS of Yeast-based Assay for SARS-CoV PLP; 330,000 compounds, 0.19% hits; S. cerevisiae expressing SARS-CoV PLpro, growth rescue; Potency, µM (series often up to 32.9 µM), hits mostly activators; calls by dose curve; note: nearly all actives have a fitted effect of over 55% in size
HCV inh = qHTS Assay for Inhibitors of Hepatitis C Virus (HCV); Huh7.5.1 HCVcc-Cre infection, luciferase reporter, 44 h; Potency, µM (highest dose often 41.8 µM), actives largely listed as inhibitors; 340,000 compounds, 3.4% hits; AID 651820, 2012
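Compounds are dispensed onto cells plated 4 h earlier at 1,000 per well, with HCVcc-Cre virus (about 0.5 moi) added next. Following 44 h of culture, luminescent signal is measured for 15 sec after 15 min with substrate at room temperature.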
Pf growth 96h = Primary qHTS for delayed death inhibitors of the malarial parasite plastid, 96 hour incubation; 320,000 compounds, 6.9% hits; Potency, µM (top dose mostly 28.7 µM), hits mostly inhibitors; P. falciparum luciferase reporter growth, 96 h
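P. falciparum expressing integrated firefly luciferase, in erythrocytes at 2% hematocrit, 0.05% parasitemia, incubated with compounds 96 h at 37 C, 5% CO2. Growth inhibition read as loss of luminescence; two-generation exposure targets delayed-death apicoplast inhibitors.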
HCMV inh = qHTS Assay for inhibitors of the human cytomegalovirus (HCMV) | HFF cells, HCMV-luciferase reporter, 72 h; hits give low values | activity change, negative = inhibition, % at 57.5 µM | AID 1259415, 2018 | 410,000 compounds, 4.5% hits; in the data active = activity change below about -60%; inconclusive = no clear call, values can overlap the other calls; inactive = above about -39%
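Two-dose cell screen: HFF monolayers treated with compounds and infected with luciferase-expressing HCMV at 1 PFU/cell, 72 h at 37C, then lysed for luciferase measurement.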
Each line names hits and unclear results; the compound was inactive in the other large screens. This is a sample that favours compounds with a hit; in the whole collection about 15% have one here. Unless noted, calls come from the whole dose curve; as a rule, active = well fitted curve in the direction sought with a large enough effect; inconclusive = small, poorly fitted or top-dose-only effect, or another doubt; inactive = no such curve, though single readings can be large; an effect the other way counts as inactive or inconclusive.

Cc1ccc(NC(=S)NNC(=S)Nc2cccc(C(F)(F)F)c2)cc1	Pf growth 48h inconclusive, HCV inh inconclusive, Pf growth 96h inconclusive
CC(C)[n+]1ccn(C2=C([O-])c3ccccc3C(=O)/C2=N\S(=O)(=O)c2ccccc2)c1	Sm TGR block 44.7µM, Pf growth 48h 6.57µM, HCV inh inconclusive, Pf growth 96h inconclusive, HCMV inh -87.4
O=C(Cn1nnc(-c2cccs2)n1)Nc1ccccc1C(F)(F)F	Pf growth 96h 0.29µM
COc1ccc(S(=O)(=O)N2CCCC2)cc1NC(=O)c1ccccc1F	none
C/C(=N\NC(=O)c1cc(-c2ccco2)nc2ccccc12)c1cccnc1	Sm TGR block 10µM, Pf growth 48h inconclusive, Pf growth 96h inconclusive
COC(=O)c1cc(Br)c(=O)n(CCc2ccccc2)c1	HCMV inh -103
CCN1CCN(S(=O)(=O)c2ccc(OC)c(NC(=O)c3ccccc3F)c2)CC1	Pf growth 96h 7.4µM, HCMV inh inconclusive
Cc1ccc(CNC(=O)C23CN(Cc4ccccc4)CC2C(c2ccc([N+](=O)[O-])cc2)=NO3)cc1 (centres undefined)	Pf growth 48h 12µM, Pf growth 96h inconclusive
COc1ccc([C@@H]2[C@@H]3C(=O)N(C(C)(C)C)C(=O)[C@@H]3[C@]3(Cc4ccc(Cl)cc4)C(=O)N(c4cccc(Br)c4)C(=O)N23)cc1	Pf growth 48h inconclusive, Pf growth 96h inconclusive
CS(=O)(=O)c1nc(S(=O)(=O)c2ccc(Cl)cc2)c(N2CCOCC2)s1	Pf growth 48h inconclusive, Pf growth 96h inconclusive, HCMV inh inconclusive
CC1(C(=O)NCc2ccccc2)CN(S(C)(=O)=O)CC(=O)N1CCCn1ccnc1 (centres undefined)	none (no result: Sm TGR block, Pf growth 48h, SARS PLP yeast, HCV inh, Pf growth 96h)
CCOc1ccc(CCNC(=O)COC(=O)c2ccc(C)s2)cc1OCC	Pf growth 96h 10µM
CCOC(=O)CSc1nnc(-c2ccc3ncccc3c2)n1C	Pf growth 48h 11.7µM
Cc1ccc(C(=O)NCC(=O)OCCCOC(=O)CNC(=O)c2ccc(C)c(C)c2)cc1C	none
COc1ccc2nc(N3CCN(C(=O)C4CC4)CC3)sc2c1	none (no result: Pf growth 48h, SARS PLP yeast, HCV inh, Pf growth 96h)
CCCCCCN1C[C@@H](O)[C@H](n2cc(COC(=O)c3ccccc3)nn2)C[C@@H]1c1ccc(C)cc1	none (no result: Sm TGR block, Pf growth 48h, SARS PLP yeast, HCV inh, Pf growth 96h)
C=C(C)CNC(=S)N/N=C(\C)c1ccc(-n2ccnc2)cc1	Pf growth 96h 5.9µM (no result: Pf growth 48h)
CCCC(=O)NC(c1cccc([N+](=O)[O-])c1)c1ccc2cccnc2c1O (centres undefined)	HCMV inh -98 (no result: Sm TGR block, Pf growth 48h, SARS PLP yeast, HCV inh, Pf growth 96h)
Cc1ccc(S(=O)(=O)N2CCN(CC(=O)Nc3ccccc3Cl)CC2)cc1	Pf growth 48h inconclusive
FC(F)(F)c1cccc(N2CCN(c3nc4ccccc4n4cnnc34)CC2)c1	HCMV inh inconclusive (no result: Pf growth 48h, SARS PLP yeast, HCV inh, Pf growth 96h)
COc1ccc(OC)c(NC(=O)c2ccc(NS(=O)(=O)c3c(C)noc3C)cc2)c1	HCV inh inconclusive, Pf growth 96h inconclusive, HCMV inh inconclusive
COCc1cc(=O)[nH]c(Nc2nc(C)c3ccccc3n2)n1	HCV inh inconclusive, HCMV inh -102 (no result: Pf growth 48h)
CCn1cc(/C=N\NC(=O)C2(C)CC2(Cl)Cl)c(C)n1 (centres undefined)	none
CCCC[n+]1ccn(C2=C([O-])c3ccccc3C(=O)/C2=N\S(=O)(=O)c2ccccc2)c1	Pf growth 48h 1.85µM, HCV inh 11.2µM, Pf growth 96h 8.28µM, HCMV inh inconclusive
Cc1cccc(Nc2nnc(SCc3cn4ccsc4n3)s2)c1	Pf growth 48h 9.28µM, HCV inh inconclusive, Pf growth 96h 5.86µM
COc1ccc(-n2nc(C(=O)NCC(=O)Nc3cc(C)ccc3OC)c3ccccc3c2=O)c(OC)c1	Pf growth 48h 12µM, Pf growth 96h inconclusive
COc1ccc(NC(=O)CC2C(=O)N(c3ccc(C)cc3)C(=O)N2Cc2cccnc2)cc1 (centres undefined)	none (no result: Pf growth 48h, SARS PLP yeast, HCV inh, Pf growth 96h)
O=C(c1ccc(Cn2c(=O)[nH]c3ccccc3c2=O)cc1)N1CCN(c2ccccc2)CC1	Pf growth 48h inconclusive, Pf growth 96h 3.29µM, HCMV inh inconclusive
CCCN(CCC)c1nc(-c2ccccc2F)nc2ccccc12	none (no result: Pf growth 48h, SARS PLP yeast, HCV inh, Pf growth 96h)
COCc1c(C(=O)N2CCN(S(=O)(=O)c3ccccc3Cl)CC2)oc2ccccc12	Pf growth 48h 12µM, HCV inh inconclusive, Pf growth 96h inconclusive
O=C(O)CCCC(=O)N1N=C(c2ccccc2)CC1c1ccc2nccnc2c1 (centres undefined)	Pf growth 96h 3.7µM
COc1cccc(C(NC(C)=O)c2nc(-c3cccc4cccnc34)cs2)c1 (centres undefined)	none (no result: Sm TGR block, Pf growth 48h, SARS PLP yeast, HCV inh, Pf growth 96h)
CC(=O)OCC1=C(C(=O)O)N2C(=O)[C@@H](NC(=O)CSc3ccncc3)[C@@H]2SC1	Pf growth 96h inconclusive (no result: Sm TGR block, SARS PLP yeast, HCV inh, HCMV inh)
Cc1cc(N2CCN(S(=O)(=O)c3ccc(Cl)cc3)CC2)c2ccccc2n1	HCV inh 11.2µM, HCMV inh -87.2 (no result: Pf growth 48h, Pf growth 96h)
O=C(NC(=S)NNC(=O)c1ccc(Cl)cc1Cl)c1cccnc1	Pf growth 96h inconclusive
Cc1cccc(C)c1NC(=O)CNC(=O)c1ccccc1OCc1ccccc1	Pf growth 48h inconclusive, HCV inh inconclusive, HCMV inh inconclusive
NC(=O)c1sc(-c2ccsc2)cc1NS(=O)(=O)c1ccc(C(F)(F)F)cc1	none
COc1ccc(C)cc1S(=O)(=O)N1CCCC(C(=O)N2CCOCC2)C1 (centres undefined)	none
O=C(O)CCN1CCc2ccccc2C1c1ccncc1 (centres undefined)	HCMV inh inconclusive
CCS(=O)(=O)c1nc(S(=O)(=O)c2ccc(Cl)cc2)c(NCCCN2CCOCC2)s1	Pf growth 96h 11.7µM
O=C(c1ccc(Cl)c(S(=O)(=O)N2CCCC2)c1)N1CCN(c2ccc(F)cc2)CC1	Pf growth 48h inconclusive, HCV inh inconclusive, Pf growth 96h inconclusive, HCMV inh -87
Cc1noc(C)c1S(=O)(=O)N1CCCC1C(=O)O (centres undefined)	none
CCOC(=O)c1c(C)[nH]c(C)c1S(=O)(=O)NCC(=O)Nc1ccc(C)cc1C	none (no result: Pf growth 48h, SARS PLP yeast, HCV inh, Pf growth 96h)
CCN(CC)c1ccc(C2C3CCCCC3(O)CCN2C(=O)c2cccs2)cc1 (centres undefined)	Pf growth 48h inconclusive, Pf growth 96h 11.7µM
Oc1ccc2c3c1O[C@H]1c4[nH]c5ccccc5c4C[C@@]4(O)[C@@H](C2)N(CC2CC2)CC[C@]314	Sm TGR block 45µM, Pf growth 48h inconclusive, HCV inh inconclusive, Pf growth 96h inconclusive (no result: SARS PLP yeast)
Cc1cc(C)c2c(=O)cc(C(=O)NCc3ccc(S(N)(=O)=O)cc3)oc2c1	none (no result: Pf growth 48h, SARS PLP yeast, HCV inh, Pf growth 96h)
CC(Sc1nnc(-c2cccs2)n1N)C(=O)NCC1CCCO1 (centres undefined)	none
Cc1ccc(NC(=O)CN(C)S(=O)(=O)c2ccc(Cl)s2)c(O)c1	none
CCN(C(=O)CSc1nc(-c2cccs2)nc2ccccc12)C1CCS(=O)(=O)C1 (centres undefined)	Pf growth 48h inconclusive, Pf growth 96h inconclusive
Cc1ccccc1-n1nc(C)c2cc(C(=O)N3CCOCC3)sc21	Pf growth 96h 3.29µM
COC(=O)c1cc(Br)c(=O)n(Cc2ccc3c(c2)OCO3)c1	Pf growth 48h inconclusive, Pf growth 96h 9.3µM
C=C(C)CN(CC)C(=O)CSc1ccc(S(=O)(=O)N2CCN(C)CC2)cn1	Pf growth 48h 10µM, Pf growth 96h inconclusive
